Data published in PubChem BioAssay (EPA / NIEHS).
Records with an inconclusive call do not appear. Calls of active or inactive are those of the source. How the source made its calls, unless noted: active means hit-call score of the fitted dose curve at least 0.9, where 1 is the maximum; inactive means score below 0.9.

Columns and labels:
[1] = CCTE_Shafer_MEA_dev_network_spike_number: CCTE's Neural Network Formation Assay for Number of Network Spikes, Shafer Lab (AID 2284048);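 further: synchronized bursts across electrodes counted on days 5 7 9 12 and integrated as AUC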
Procedure, shortened: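 Number of network spikes (coordinated firing across electrodes) recorded on days 5, 7, 9 and 12 and summarised as area under the curve. Rat cortical cultures on MEA, continuous compound exposure with full medium/treatment exchange at DIV 5 and 9.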

[2] = CCTE_Shafer_MEA_dev_network_spike_peak: CCTE's Neural Network Formation Assay for Mean Number of Electrodes in Network Spike, Shafer Lab (AID 2284049)
Procedure, shortened: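 Rat cortical primary culture, 1.5 x 10^5 cells/well, 48-well MEA (16 electrodes/well). Dosing day 0 through DIV 12, full media/compound exchange DIV 5, 9. AxIS adaptive spike detection; AUC over days 5/7/9/12; loss-of-signal vs DMSO.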

[3] = CCTE_Shafer_MEA_dev_spike_duration_mean: CCTE's Neural Network Formation Assay for Mean Spike Duration, Shafer Lab (AID 2284051);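 further: mean network spike duration pooled as area under curve over DIV 5 to 12 recordings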
Procedure, shortened: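 Rat cortical primary cultures, 48-well MEA (16 electrodes/well); compound from plating, renewed DIV 5, 9. Network spike duration (AxIS adaptive detector) recorded DIV 5/7/9/12, combined as trapezoidal AUC; loss direction vs DMSO.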

[4] = CCTE_Shafer_MEA_dev_network_spike_duration_std: CCTE's Neural Network Formation Assay for Standard Deviation of Network Spike Duration, Shafer Lab (AID 2284052);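 further: area under curve of spike duration SD across recording days 5 to 12; hits are decreases in network spike duration SD versus DMSO vehicle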
Procedure, shortened: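 Rat cortical cultures, 1.5 x 10^5 cells/well, exposed continuously from plating to DIV 12 with media/compound renewal at DIV 5, 9. Spontaneous activity recorded DIV 5/7/9/12, AxIS adaptive spike detector; AUC across days; negative direction vs DMSO.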

[5] = CCTE_Shafer_MEA_dev_per_network_spike_spike_number_mean: CCTE's Neural Network Formation Assay for Mean Number of Spikes in a Network Spike, Shafer Lab (AID 2284053)
Procedure, shortened: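 Rat cortical primary cultures on 48-well MEA; compound from day 0, re-dosed with full media change DIV 5, 9. Recorded DIV 5, 7, 9, 12; spikes in 0.05 s window at network-spike peak ÷ total network spikes; AUC; loss vs DMSO.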

[6] = CCTE_Shafer_MEA_dev_per_network_spike_spike_percent: CCTE's Neural Network Formation Assay for Percent of Spikes in a Network Spike, Shafer Lab (AID 2284054)
Procedure, shortened: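 Metric: fraction of spikes falling in a 0.05 s window at network-spike peaks. Recordings were made on days 5, 7, 9 and 12 and collapsed by trapezoidal AUC. Cultures were rat cortical neurons on MEA plates, dosed continuously from plating, re-dosed at media changes.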

[7] = CCTE_Shafer_MEA_dev_LDH: CCTE's Lactate Dehydrogenase Assay for Cytotoxicity in the Neural Network Formation Assay, Shafer Lab (AID 2284068; active means hit-call score of the fitted dose curve at least 0.9, where 1 is the maximum;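 further: exposure for twelve days from plating with re-dosing on DIV 5 and 9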)
Procedure, shortened: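 Rat cortical primary neurons, MEA culture; dosing day 0–12, full medium plus compound exchange DIV 5, 9. Read-out: LDH enzyme activity, spectrophotometric. DMSO = negative control/baseline; signal loss → cytotoxicity.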

[8] = CCTE_Shafer_MEA_dev_AB: CCTE's Alamar Blue Assay for Cytotoxicity in the Neural Network Formation Assay, Shafer Lab (AID 2284083; active means hit-call score of the fitted dose curve at least 0.9, where 1 is the maximum;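 further: resazurin reduction fluorescence as viability of cultured neurons; twelve days of exposure from plating with re-dosing on DIV 5 and 9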)
Procedure, shortened: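 Rat cortical primary cultures, 1.5 x 10^5 cells/well on MEA; continuous compound exposure over 12 days of network development, re-dosed with full medium change DIV 5 and 9. Alamar Blue fluorescence; loss of signal = cytotoxicity vs DMSO baseline.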

[9] = CCTE_Shafer_MEA_dev_mutual_information_norm: CCTE's Neural Network Formation Assay for Mutual Information Normalization, Shafer Lab (AID 2284091)
Procedure, shortened: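 Shared information across electrodes, tracked on days 5, 7, 9 and 12 of network development and collapsed as trapezoidal area under the curve. Rat cortical cultures were treated continuously from plating, with treatment renewed at feeds on DIV 5 and 9; DMSO baseline, negative-direction fit.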

[10] = CCTE_Shafer_MEA_dev_correlation_coefficient_mean: CCTE's Neural Network Formation Assay for Mean Correlation Coefficient, Shafer Lab (AID 2284093)
Procedure, shortened: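 Rat cortical cultures, 1.5 x 10^5 cells/well, dosed from day 0 for 12 days. Spontaneous spikes recorded DIV 5/7/9/12; electrode-pair correlation coefficients averaged, AUC taken. Fit in loss direction vs DMSO.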

[11] = CCTE_Mundy_HCI_Cortical_Synap_Neur_Matur_NeuriteSpotCountPerNeuriteLength: CCTE's Synaptogenesis and Neurite Maturation Assay in rat cortical cells for Neurite Spot Count per Neurite Length, Mundy Lab (AID 2284210)
Procedure, shortened: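 Synaptophysin spots per unit neurite length, measured by automated imaging of MAP2/synaptophysin/Hoechst-stained neurons. Cultures from rat cortex received chemical at DIV 7 with media change through DIV 12; glial growth arrested by AraC at DIV 5; DMSO baseline.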

[12] = CCTE_Mundy_HCI_Cortical_NOG_NeuriteLength: CCTE's Neurite Outgrowth Assay in rat cortical cells for Neurite Length, Mundy Lab (AID 2284213)
Procedure, shortened: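 First, rat primary cortical cells were plated and, 2 h later, given test chemical as a 1/10 dilution. Finally, βIII-tubulin immunostaining enabled automated imaging of neurite length.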

[13] = CCTE_Mundy_HCI_Cortical_Synap_Neur_Matur_NeuriteLength: CCTE's Synaptogenesis and Neurite Maturation Assay in rat cortical cells for Neurite Length, Mundy Lab (AID 2284214)
Procedure, shortened: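 DMSO-normalised neurite length, from high-content imaging of anti-MAP2-stained rat cortical cells fixed at DIV 12. Glia were suppressed with AraC (DIV 5) before chemical exposure from DIV 7.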

[14] = CCTE_Mundy_HCI_Cortical_Synap_Neur_Matur_SynapseCount: CCTE's Synaptogenesis and Neurite Maturation Assay in rat cortical cells for Synapse Count, Mundy Lab (AID 2284218)
Procedure, shortened: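 Endpoint: synapses/neuron by HCI (synaptophysin puncta on MAP2-labelled neurites, Hoechst nuclei). Rat primary cortical cells, AraC DIV 5, dosed DIV 7, fixed DIV 12; DMSO negative control.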

[15] = CCTE_Mundy_HCI_hN2_NOG_NeuriteCount: CCTE's Neurite Outgrowth Assay in human hN2 cells for Neurite Count, Mundy Lab (AID 2284219; active means hit-call score of the fitted dose curve at least 0.9, where 1 is the maximum)
Procedure, shortened: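 In this morphology assay, hNP1-derived neurons received test chemical 2 h post-plating and were fixed two days later in warm paraformaldehyde/sucrose containing Hoechst 33342. Neurites, labelled by rabbit anti-βIII-tubulin (1:800) and Alexa Fluor-488 (1:500), were counted automatically.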

[16] = CCTE_Mundy_HCI_hN2_NOG_NeuriteLength: CCTE's Neurite Outgrowth Assay in human hN2 cells for Neurite Length, Mundy Lab (AID 2284220; active means hit-call score of the fitted dose curve at least 0.9, where 1 is the maximum)
Procedure, shortened: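 Plate hNP1-derived neurons, then add chemical 2 h later as a 1/10 dilution. Stain with anti-βIII-tubulin then Alexa Fluor-488 secondary, and image automatically to measure neurite length.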

[17] = CCTE_Mundy_HCI_Cortical_Synap_Neur_Matur_CellBodySpotCount: CCTE's Synaptogenesis and Neurite Maturation Assay in rat cortical cells for Cell Body Spot Count, Mundy Lab (AID 2284223)
Procedure, shortened: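 Primary rat cortical cultures, AraC added at DIV 5; dosed DIV 7 through DIV 12 […]. Fixed, stained for MAP2 and synaptophysin with Hoechst; cell body-associated synaptophysin puncta per neuron counted by high-content imaging, loss vs DMSO.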

[18] = CCTE_Mundy_HCI_hNP1_Pro_ResponderAvgInten: CCTE's Proliferation Assay in human neuroprogenitor cells, Mundy Lab (AID 2284224; active means hit-call score of the fitted dose curve at least 0.9, where 1 is the maximum;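 further: human neural progenitor cells hNP1 derived from WA09 embryonic stem cells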)
Procedure, shortened: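 Proliferation was scored as BrdU labelling intensity in human neural progenitors derived from WA09 embryonic cells, measured 26.25 hours after chemical dosing. Activity was fitted relative to DMSO.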

[19] = CCTE_Mundy_HCI_Cortical_NOG_NeuronCount: CCTE's Neurite Outgrowth Assay in rat cortical cells for Neuron Count, Mundy Lab (AID 2284236; active means hit-call score of the fitted dose curve at least 0.9, where 1 is the maximum;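 further: neurons counted by imaging betaIII-tubulin and Hoechst stained cortical cells; cells exposed to compound for about 48 hours before fixation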)
Procedure, shortened: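 Read-out: neuron number by high-content imaging of betaIII-tubulin (Alexa Fluor-488) and Hoechst-labelled rat primary cortical cells.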

[20] = CCTE_Mundy_HCI_hNP1_Casp3_7: CCTE's Caspase-Glo 3/7 Assay in human neuroprogenitor cells for Apoptosis, Mundy Lab (AID 2284240)
Procedure, shortened: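 Apoptosis is scored by activated caspase-3/7 luminescence in WA09-derived neural progenitor cells, measured 26.5 h after chemical dosing. Values represent gain of signal relative to DMSO vehicle.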

Measured: outcome

O=C(O)CNCP(=O)(O)O
inactive: [1] | [2] | [3] | [4] | [5] | [6] | [7] | [8] | [9] | [10] | [11] | [12] | [13] | [14] | [15] | [16] | [17] | [18] | [19] | [20]
